Laboratory results taken from PMC7862700, “An all-to-all approach to the identification of sequence-specific readers for epigenetic DNA modifications on cytosine”.

Columns and labels:
Experiment in all cases: DAPPL (digital affinity profiling via proximity ligation, sequencing); 10 mM Tris-HCl pH 7.5, 50 mM NaCl, 1 mM DTT, 4% glycerol, room temperature, 30 min; GST-TFs on glutathione beads, 16-mer random dsDNA library, 0.1% formaldehyde crosslink after washing; high values mean tight binding
Details in all cases: protein: recombinant; tags: N-terminal GST; dsDNA, one strand shown
[1] = biological target: T1, ERF (Homo sapiens, UniProt P50548 1-548)
T1 sequence: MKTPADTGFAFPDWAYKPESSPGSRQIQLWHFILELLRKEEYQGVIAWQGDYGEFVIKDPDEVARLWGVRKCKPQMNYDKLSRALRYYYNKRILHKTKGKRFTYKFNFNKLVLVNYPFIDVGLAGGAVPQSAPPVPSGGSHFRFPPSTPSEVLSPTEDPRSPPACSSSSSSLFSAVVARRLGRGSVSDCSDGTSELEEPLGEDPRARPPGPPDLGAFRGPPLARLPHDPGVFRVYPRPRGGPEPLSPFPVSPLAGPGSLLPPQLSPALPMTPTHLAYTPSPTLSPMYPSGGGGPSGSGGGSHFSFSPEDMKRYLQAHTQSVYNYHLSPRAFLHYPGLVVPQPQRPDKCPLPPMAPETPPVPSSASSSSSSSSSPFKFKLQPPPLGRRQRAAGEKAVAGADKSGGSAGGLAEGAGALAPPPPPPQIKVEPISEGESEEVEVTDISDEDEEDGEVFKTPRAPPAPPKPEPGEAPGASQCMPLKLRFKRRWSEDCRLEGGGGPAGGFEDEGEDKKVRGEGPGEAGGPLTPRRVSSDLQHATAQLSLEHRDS
In short: (§1)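 Binding signal is each hexamer's read frequency for a factor divided by its frequency in the tag-only sample. The factors were GST-fused human transcription factors from yeast, captured on glutathione beads, DNA-barcoded and pooled with that sample. Pools were incubated with 200 nmole of a random double-stranded 16-mer DNA library in Tris/NaCl/DTT/glycerol buffer at room temperature for 30 min, then washed, crosslinked with 0.1% formaldehyde, proximity-ligated with BsaI/T4 ligase (1 h, 37 °C), PCR-amplified and sequenced on an Illumina NextSeq500.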

[2] = biological target: T2, ETV3L (Homo sapiens, UniProt Q6ZN32 1-361)
T2 sequence: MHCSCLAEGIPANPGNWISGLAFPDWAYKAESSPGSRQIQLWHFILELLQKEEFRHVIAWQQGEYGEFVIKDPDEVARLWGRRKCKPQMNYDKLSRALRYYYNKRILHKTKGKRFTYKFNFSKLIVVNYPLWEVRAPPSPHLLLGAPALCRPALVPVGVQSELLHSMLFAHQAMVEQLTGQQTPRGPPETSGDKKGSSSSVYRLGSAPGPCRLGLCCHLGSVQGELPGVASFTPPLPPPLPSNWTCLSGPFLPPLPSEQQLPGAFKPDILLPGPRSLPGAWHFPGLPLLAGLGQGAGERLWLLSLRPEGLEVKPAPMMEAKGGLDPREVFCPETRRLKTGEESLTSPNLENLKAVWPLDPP
In short: as §1

[3] = biological target: T3, ETS2 (Homo sapiens, UniProt P15036 1-469)
T3 sequence: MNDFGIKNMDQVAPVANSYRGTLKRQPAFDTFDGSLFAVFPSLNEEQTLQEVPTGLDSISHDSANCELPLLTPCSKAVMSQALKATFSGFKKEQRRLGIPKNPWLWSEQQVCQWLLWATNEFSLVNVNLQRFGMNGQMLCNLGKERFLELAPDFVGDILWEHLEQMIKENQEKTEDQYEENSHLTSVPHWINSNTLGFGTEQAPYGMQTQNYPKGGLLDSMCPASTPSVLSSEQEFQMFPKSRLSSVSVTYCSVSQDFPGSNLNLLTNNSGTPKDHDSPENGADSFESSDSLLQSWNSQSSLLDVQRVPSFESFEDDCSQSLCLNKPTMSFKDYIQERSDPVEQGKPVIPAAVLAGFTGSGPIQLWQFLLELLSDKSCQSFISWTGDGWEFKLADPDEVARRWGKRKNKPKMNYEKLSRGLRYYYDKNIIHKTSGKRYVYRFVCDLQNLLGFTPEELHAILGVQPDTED
In short: as §1

[4] = biological target: T4, SPDEF (Homo sapiens, UniProt O95238 1-335)
T4 sequence: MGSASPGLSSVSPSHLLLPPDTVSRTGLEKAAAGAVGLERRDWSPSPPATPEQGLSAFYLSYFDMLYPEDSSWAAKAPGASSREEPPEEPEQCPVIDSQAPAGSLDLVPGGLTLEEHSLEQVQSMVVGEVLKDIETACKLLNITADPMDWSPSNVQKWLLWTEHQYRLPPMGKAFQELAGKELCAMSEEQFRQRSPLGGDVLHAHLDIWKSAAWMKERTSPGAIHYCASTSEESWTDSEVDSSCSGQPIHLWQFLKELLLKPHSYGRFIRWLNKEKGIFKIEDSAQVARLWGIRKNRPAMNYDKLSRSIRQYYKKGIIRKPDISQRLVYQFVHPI
In short: as §1

[5] = biological target: T5, ETV7 (Homo sapiens, UniProt Q9Y603 1-341)
T5 sequence: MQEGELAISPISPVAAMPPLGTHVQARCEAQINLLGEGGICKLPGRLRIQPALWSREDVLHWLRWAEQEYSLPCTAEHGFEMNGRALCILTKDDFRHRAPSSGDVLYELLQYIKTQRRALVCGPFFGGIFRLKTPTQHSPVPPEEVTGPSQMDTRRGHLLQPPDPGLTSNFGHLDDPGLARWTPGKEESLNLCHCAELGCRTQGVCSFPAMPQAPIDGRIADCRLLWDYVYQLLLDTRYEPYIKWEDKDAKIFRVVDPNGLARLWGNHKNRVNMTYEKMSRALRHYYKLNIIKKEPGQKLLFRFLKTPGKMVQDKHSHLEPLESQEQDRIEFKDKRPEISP
In short: as §1

[6] = biological target: T6, ELF5 (Homo sapiens, UniProt Q9UKW6-2 1-255)
T6 sequence: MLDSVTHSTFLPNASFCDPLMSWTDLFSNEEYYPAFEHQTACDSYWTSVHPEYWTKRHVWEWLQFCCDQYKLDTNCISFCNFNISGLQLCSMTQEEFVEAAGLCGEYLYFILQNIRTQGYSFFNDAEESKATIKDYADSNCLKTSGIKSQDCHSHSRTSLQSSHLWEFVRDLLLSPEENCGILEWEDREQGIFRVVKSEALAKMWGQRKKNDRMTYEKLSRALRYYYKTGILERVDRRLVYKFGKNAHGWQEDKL
In short: as §1

[7] = biological target: T7, ETV3 (Homo sapiens, UniProt P41162-2 1-143)
T7 sequence: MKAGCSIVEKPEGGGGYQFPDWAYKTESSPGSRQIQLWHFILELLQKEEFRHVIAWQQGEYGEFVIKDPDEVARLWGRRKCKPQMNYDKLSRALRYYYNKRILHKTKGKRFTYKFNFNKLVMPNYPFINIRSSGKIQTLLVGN
In short: as §1

[8] = biological target: ETV6 (Homo sapiens, UniProt P41212 1-452)
Chain of ETV6 (P41212 whole entry): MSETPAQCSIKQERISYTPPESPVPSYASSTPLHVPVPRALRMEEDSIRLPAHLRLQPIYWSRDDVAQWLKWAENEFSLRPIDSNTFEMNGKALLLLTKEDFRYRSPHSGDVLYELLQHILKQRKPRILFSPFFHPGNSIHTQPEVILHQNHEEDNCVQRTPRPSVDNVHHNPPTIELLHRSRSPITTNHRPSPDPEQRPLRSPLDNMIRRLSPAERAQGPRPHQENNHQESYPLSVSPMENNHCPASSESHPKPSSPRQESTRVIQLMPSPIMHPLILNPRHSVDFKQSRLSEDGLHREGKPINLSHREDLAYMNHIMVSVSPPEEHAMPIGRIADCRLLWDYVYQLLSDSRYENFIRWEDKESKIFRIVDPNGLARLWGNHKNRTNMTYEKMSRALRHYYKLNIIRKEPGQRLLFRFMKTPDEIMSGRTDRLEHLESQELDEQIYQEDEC
In short: as §1

Sequence	binding signal [1]	binding signal [2]	binding signal [3]	binding signal [4]	binding signal [5]	binding signal [6]	binding signal [7]	binding signal [8]
TAGCTC	1.04 fold enrichment (6-mer frequency, TF over GST control)	1.14 fold enrichment (6-mer frequency, TF over GST control)	1.21 fold enrichment (6-mer frequency, TF over GST control)	1.24 fold enrichment (6-mer frequency, TF over GST control)	1.24 fold enrichment (6-mer frequency, TF over GST control)	1.1 fold enrichment (6-mer frequency, TF over GST control)	1.17 fold enrichment (6-mer frequency, TF over GST control)	1.14 fold enrichment (6-mer frequency, TF over GST control)
TCGCCC	1.32 fold enrichment (6-mer frequency, TF over GST control)	1.34 fold enrichment (6-mer frequency, TF over GST control)	1.23 fold enrichment (6-mer frequency, TF over GST control)	1.25 fold enrichment (6-mer frequency, TF over GST control)	1.27 fold enrichment (6-mer frequency, TF over GST control)	1.14 fold enrichment (6-mer frequency, TF over GST control)	1.21 fold enrichment (6-mer frequency, TF over GST control)	1.23 fold enrichment (6-mer frequency, TF over GST control)
ATGATA	1.21 fold enrichment (6-mer frequency, TF over GST control)	1.22 fold enrichment (6-mer frequency, TF over GST control)	1.17 fold enrichment (6-mer frequency, TF over GST control)	1.22 fold enrichment (6-mer frequency, TF over GST control)	1.16 fold enrichment (6-mer frequency, TF over GST control)	1.23 fold enrichment (6-mer frequency, TF over GST control)	1.2 fold enrichment (6-mer frequency, TF over GST control)	1.18 fold enrichment (6-mer frequency, TF over GST control)
AAGCAT	1.19 fold enrichment (6-mer frequency, TF over GST control)	1.09 fold enrichment (6-mer frequency, TF over GST control)	1.2 fold enrichment (6-mer frequency, TF over GST control)	1.08 fold enrichment (6-mer frequency, TF over GST control)	1.14 fold enrichment (6-mer frequency, TF over GST control)	1.06 fold enrichment (6-mer frequency, TF over GST control)	1.13 fold enrichment (6-mer frequency, TF over GST control)	1.14 fold enrichment (6-mer frequency, TF over GST control)
GATTAC	1.13 fold enrichment (6-mer frequency, TF over GST control)	1.07 fold enrichment (6-mer frequency, TF over GST control)	1.1 fold enrichment (6-mer frequency, TF over GST control)	1.13 fold enrichment (6-mer frequency, TF over GST control)	1.08 fold enrichment (6-mer frequency, TF over GST control)	1.11 fold enrichment (6-mer frequency, TF over GST control)	1.07 fold enrichment (6-mer frequency, TF over GST control)	1.13 fold enrichment (6-mer frequency, TF over GST control)
TATCTC	1.3 fold enrichment (6-mer frequency, TF over GST control)	1.3 fold enrichment (6-mer frequency, TF over GST control)	1.27 fold enrichment (6-mer frequency, TF over GST control)	1.22 fold enrichment (6-mer frequency, TF over GST control)	1.21 fold enrichment (6-mer frequency, TF over GST control)	1.23 fold enrichment (6-mer frequency, TF over GST control)	1.13 fold enrichment (6-mer frequency, TF over GST control)	1.21 fold enrichment (6-mer frequency, TF over GST control)
TTCTGG	1.35 fold enrichment (6-mer frequency, TF over GST control)	1.23 fold enrichment (6-mer frequency, TF over GST control)	1.19 fold enrichment (6-mer frequency, TF over GST control)	1.23 fold enrichment (6-mer frequency, TF over GST control)	1.21 fold enrichment (6-mer frequency, TF over GST control)	1.22 fold enrichment (6-mer frequency, TF over GST control)	1.2 fold enrichment (6-mer frequency, TF over GST control)	1.32 fold enrichment (6-mer frequency, TF over GST control)
